Screens deposited in PubChem BioAssay by National Center for Advancing Translational Sciences (NCATS).
DT40 TDP1 CPT: qHTS for Inhibitors of human tyrosyl-DNA phosphodiesterase 1 (TDP1): qHTS in cells in presence of CPT; Potency, µM (top dose mostly 46.2 µM), usual class: inhibitors; chicken DT40 Tdp1-/-;hTDP1 cells + 20 nM CPT, ATP luminescence, 48 h; 12% of 420,000 active; further: nearly all actives have a fitted effect of over 55% in size
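Cell growth measured by CellTiter-Glo luminescence after a minimum 48 h, 37 C compound exposure with 20 nM CPT in Tdp1-knockout DT40 cells stably expressing hTDP1, seeded 400/well; qHTS titration format.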
RORgamma inh: qHTS for inhibitors of ROR gamma transcriptional activity; Potency, µM (series often up to 53.6 µM), actives largely listed as inhibitors; Nuclear receptor ROR-gamma (Mus musculus), P51450; 5.4% of 310,000 active; Drosophila S2 Gal4-RORgamma UAS-luciferase reporter, 20 h; further: nearly all actives have a fitted effect of over 60% in size
Target sequence (P51450 whole entry, looked up, the tested form may be a part): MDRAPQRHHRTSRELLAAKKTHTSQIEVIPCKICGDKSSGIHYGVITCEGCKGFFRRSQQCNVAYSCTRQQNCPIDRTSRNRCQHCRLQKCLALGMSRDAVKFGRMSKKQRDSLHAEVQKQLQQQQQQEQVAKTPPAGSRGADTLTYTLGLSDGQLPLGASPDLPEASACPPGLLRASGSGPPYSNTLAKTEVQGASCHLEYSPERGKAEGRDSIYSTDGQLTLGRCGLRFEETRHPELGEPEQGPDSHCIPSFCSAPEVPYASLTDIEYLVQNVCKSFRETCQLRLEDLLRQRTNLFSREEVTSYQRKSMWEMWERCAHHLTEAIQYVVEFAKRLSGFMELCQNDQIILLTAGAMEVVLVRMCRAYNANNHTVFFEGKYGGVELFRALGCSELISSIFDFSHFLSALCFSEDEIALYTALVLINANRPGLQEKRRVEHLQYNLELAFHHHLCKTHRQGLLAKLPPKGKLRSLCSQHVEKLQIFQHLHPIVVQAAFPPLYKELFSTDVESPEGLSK
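Luciferase reporter read in Schneider cells carrying Gal4-RORγ (mouse) and UAS-Photinus luciferase; cells given compound 1 h before 700 uM copper sulfate induction, then incubated 20 h at ambient temperature.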
LDHA inh: qHTS assay for inhibitors of human lactate dehydrogenase; purified LDHA, NADH/diaphorase-resazurin fluorescence; stronger effect = lower value; activity change, % (values are at about 110 or 230 µM); 0.15% of 480,000 active; in the data active means activity change below about -30%; inconclusive means mostly about -25% to -30%
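Human LDH5 at 2 nM final in Tris HCl pH 7.4 with 0.06 mM NADH and 0.2 mM pyruvate, reacted 5 minutes at room temperature. Remaining NADH coupled via diaphorase/resazurin; resorufin fluorescence read at 0 and 20 minutes, normalized to enzyme-free and DMSO wells.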
VP16 counter: VP16 counterscreen qHTS for inhibitors of ROR gamma transcriptional activity; AID 2546, 2010; Potency, µM (doses to about 53.6 µM), usual class: inhibitors; Drosophila S2 Gal4-VP16 UAS-luciferase, luminescence, 20 h; 3.5% of 310,000 active;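 further: Gal4-VP16 expression switched on by copper sulfate through the metallothionein promoter; nearly all actives have a fitted effect of over 50% in size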
IL1B secr inh: qHTS for Inhibitors of Inflammasome Signaling: IL-1-beta AlphaLISA Primary Screen; 4.7% of 360,000 active; THP-1 LPS/ATP IL-1B secretion, AlphaLISA, 16 h; stronger effect = lower value; activity change, % at 57.5 µM; in the data active means activity change below about -50%; inconclusive means mostly about -30% to -49%
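THP-1 cells pretreated 1 hr with compounds (up to 57.5 uM final), then stimulated with LPS (250 ng/mL final) plus ATP (1.25 mM final); secreted IL-1B measured by AlphaLISA after 16 hr, decreased signal indicating inhibition.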
TDP1 cell noCPT: qHTS for Inhibitors of human tyrosyl-DNA phosphodiesterase 1 (TDP1): qHTS in cells in absence of CPT | DT40 Tdp1-/- hTDP1 cells, no CPT, ATP luminescence, 48 h | Potency, µM (doses to about 46.2 µM), hits mostly inhibitors | 15% of 420,000 active | AID 686978, 2013; further: nearly all actives have a fitted effect of over 55% in size
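Growth kinetics read by CellTiter-Glo luminescence after ≥48 hr at 37 °C. Cells: DT40 Tdp1-/- stably carrying human TDP1, 400 per well, compound exposure in the absence of CPT (DMSO vehicle).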
Each line names hits and unclear results; the compound was inactive in the other large screens. Hits are enriched below; roughly 18% of the tested compounds scored in any of these assays. Unless noted, the call rests on the fitted dose curve; in most records, active means well fitted curve in the direction sought with a large enough effect; inconclusive means small, poorly fitted or top-dose-only effect, or another doubt; inactive means no such curve, though single readings can be large; an effect the other way counts as inactive or inconclusive.

C[C@@H]1CCC(=O)N(C[C@@H](C)CSc2ccccc2)CC1	DT40 TDP1 CPT inconclusive, TDP1 cell noCPT inconclusive
S=C(NCc1ccccc1Cl)Nc1ccccc1Cl	RORgamma inh 0.56µM, VP16 counter 2.8µM
Cc1ccc(CCc2nnc(SCC(=O)Nc3ccccc3Cl)n2-c2ccccc2)o1	DT40 TDP1 CPT inconclusive, RORgamma inh inconclusive, IL1B secr inh -63.6, TDP1 cell noCPT inconclusive
O=C(NC1CCCCC1)N1CCC(c2nc(-c3ccc(S(=O)(=O)N4CCCC4)cc3)no2)CC1	DT40 TDP1 CPT 10µM, VP16 counter inconclusive, TDP1 cell noCPT 9.2µM
S=c1[nH]nc(-c2cc(-c3ccccn3)nc3ccccc23)o1	DT40 TDP1 CPT inconclusive, RORgamma inh 5µM, TDP1 cell noCPT inconclusive
Cc1cccc(-n2c(SCC(=O)NCc3ccco3)nc3ccccc3c2=O)c1	DT40 TDP1 CPT 10µM, IL1B secr inh inconclusive, TDP1 cell noCPT inconclusive
CN1CCN(C2=C(Cl)C(=O)N(c3ccc(Cl)c(Cl)c3)C2=O)CC1	DT40 TDP1 CPT 29.1µM, RORgamma inh inconclusive, VP16 counter inconclusive, IL1B secr inh inconclusive, TDP1 cell noCPT inconclusive
Cc1csc(CNC(=O)c2ccc(C(N)=O)cc2)n1	none (no result: DT40 TDP1 CPT, RORgamma inh, VP16 counter, IL1B secr inh, TDP1 cell noCPT)
COc1ccc(C(C)(O)c2nc(-c3ccccc3C)cs2)cc1 (stereo unspecified)	DT40 TDP1 CPT 6.51µM, TDP1 cell noCPT 5.8µM (no result: RORgamma inh, VP16 counter)
COc1cc(C(=O)NCc2ccc3c(c2)CCN3C(=O)c2ccc(Cl)cc2)cc(OC)c1OC	DT40 TDP1 CPT 23µM, TDP1 cell noCPT 15µM (no result: RORgamma inh, VP16 counter, IL1B secr inh)
CCC(C)/C=C/C1=CC2=C(Cl)C(=O)C3(C)OC(=O)C(C(=O)C(C)C(C)O)C3C2=CO1 (stereo unspecified)	DT40 TDP1 CPT 12µM, TDP1 cell noCPT 18µM
Cc1ccc(NC(=O)CN(C)C(=O)c2ccc(S(=O)(=O)Nc3ccc(Cl)cc3)cc2)cc1	none (no result: DT40 TDP1 CPT, RORgamma inh, VP16 counter, IL1B secr inh, TDP1 cell noCPT)
O=c1[nH]cnc2scc(-c3ccc(F)cc3)c12	TDP1 cell noCPT inconclusive
FC(F)(F)c1cccc(NC(=S)NCc2cccs2)c1	none (no result: DT40 TDP1 CPT, RORgamma inh, VP16 counter, IL1B secr inh, TDP1 cell noCPT)
CC1=NN(c2nc(-c3ccccc3)cs2)C(=O)C1N=Nc1ccccc1 (stereo unspecified)	DT40 TDP1 CPT inconclusive, RORgamma inh 7.1µM, TDP1 cell noCPT 15µM
CCOc1ccc2nc(NC(=O)c3ccccc3)sc2c1	DT40 TDP1 CPT 13µM, TDP1 cell noCPT 23µM (no result: RORgamma inh, VP16 counter, IL1B secr inh)
O=C(NCCC1CCCCN1S(=O)(=O)c1ccccc1)C(=O)NCc1ccccc1 (stereo unspecified)	DT40 TDP1 CPT inconclusive, TDP1 cell noCPT inconclusive (no result: RORgamma inh, VP16 counter)
CCNC(=O)Nc1nc2ccccc2s1	none
O/C(=C\c1nc2ccccc2[nH]1)c1cccs1	DT40 TDP1 CPT inconclusive, RORgamma inh inconclusive, VP16 counter inconclusive, IL1B secr inh inconclusive, TDP1 cell noCPT inconclusive
O=[N+]([O-])c1ccc(C2CC(c3ccccc3)=Nc3ccccc3S2)cc1 (stereo unspecified)	DT40 TDP1 CPT inconclusive, VP16 counter inconclusive, TDP1 cell noCPT 21µM
CC(C)CC(NC(=O)/C(=C/c1ccc(Cl)cc1)NC(=O)c1ccccc1)C(=O)O (stereo unspecified)	none (no result: DT40 TDP1 CPT, RORgamma inh, VP16 counter, IL1B secr inh, TDP1 cell noCPT)
CN(C)C(=O)CN1CCN(C(C(=O)O)c2c(-c3ccccc3)[nH]c3ccccc23)CC1 (stereo unspecified)	none (no result: DT40 TDP1 CPT, RORgamma inh, VP16 counter, IL1B secr inh, TDP1 cell noCPT)
COc1ccc(C2(c3ccc(OC)cc3)NC(=O)N(CC(=O)Nc3ccc(OC(F)F)cc3)C2=O)cc1	DT40 TDP1 CPT inconclusive, TDP1 cell noCPT 18.4µM
CC(=O)Nc1ccc(S(=O)(=O)NC2CCCCCC2)cc1	DT40 TDP1 CPT inconclusive, TDP1 cell noCPT inconclusive
COc1ccc(NC(=O)N(Cc2cc3ccc(OC)cc3[nH]c2=O)CC2CCCO2)cc1 (stereo unspecified)	DT40 TDP1 CPT 18µM, TDP1 cell noCPT 13µM
Cc1onc(-c2ccccc2Cl)c1C(=O)O/N=C(\N)c1ccccc1	DT40 TDP1 CPT inconclusive, RORgamma inh 14µM, VP16 counter 6.3µM, IL1B secr inh -75, TDP1 cell noCPT inconclusive
COc1cccc(OC)c1NC(=O)CN1CCN(C)CC1	LDHA inh -32
CCOCCCNC(=O)c1cc2cc3cc(OC)ccc3nc2o1	DT40 TDP1 CPT 16µM
O=C(Cc1ccc(Cl)cc1Cl)Nc1ccncc1Cl	DT40 TDP1 CPT 5.17µM, VP16 counter 5.62µM, TDP1 cell noCPT 1.84µM
O=C(NCc1ccco1)c1ccc2c(=O)n(Cc3ccco3)c(SCC(=O)N3CCCC3)nc2c1	DT40 TDP1 CPT 26µM, TDP1 cell noCPT inconclusive
Cc1cccc(COc2ccccc2C(=O)O)c1	none (no result: DT40 TDP1 CPT, RORgamma inh, VP16 counter, IL1B secr inh, TDP1 cell noCPT)
CC(=O)Nc1ccc(S(=O)(=O)Nc2cccc(-c3csc(C)n3)c2)cc1	DT40 TDP1 CPT 20.6µM, RORgamma inh inconclusive, TDP1 cell noCPT inconclusive
COc1ccc([C@H]2CC(=O)C=C(c3cc(C)ccc3F)C2)cc1	TDP1 cell noCPT inconclusive (no result: RORgamma inh, VP16 counter)
O=C(C1=Cc2ccccc2OC1)N1CCN(S(=O)(=O)c2cccc(Cl)c2)CC1	none (no result: DT40 TDP1 CPT, RORgamma inh, VP16 counter, IL1B secr inh, TDP1 cell noCPT)
CN(C(=O)COc1ccccc1C(=O)NCCOc1ccccc1)c1ccccc1	DT40 TDP1 CPT 2.31µM, RORgamma inh inconclusive, VP16 counter 7.94µM, IL1B secr inh -96.8, TDP1 cell noCPT 2.31µM
